According to PubChem BioAssay (Tox21):
Unmarked numbers belong to inactive results. Active and inactive are the calls of the source. Calls follow the shape of the dose curve; as a rule, active = well fitted curve in the direction sought with a large enough effect in the repeat runs; inconclusive = weak or mixed curves; inactive = flat fitted curve, though single readings scatter.

Assay: qHTS assay to test for compound auto fluorescence at 460 nm (blue) in HEK293 cell free culture (AID 720681)
Details: cell-free medium, autofluorescence 405/460 nm (blue); series mostly up to 46 µM
From the text: U.S. Tox21 Program National Center for Advancing Translational Sciences [NCATS] NIH Chemical Genomics Center [NCGC] U.S. Environmental Protection Agency [EPA] National Institutes of Environmental Health Sciences [NIEHS] National Toxicology Program [NTP] U.S. Food and Drug Administration [FDA] Tox21 Assay Overview: Compound auto fluorescence often interferes with screening of the compound library against various biological targets and signaling pathways. Some of these compounds may have fluorophoric properties. Such properties may interfere with the assay outputs resulting in false positives and/or negatives. To decrease such complications and ensure the compound activities are relevant in terms of biological response, the Tox21 10K compound library was screened for auto fluorescence. From the fluorophores used as reporter signals in our screening assays, the auto fluorescence equivalencies of compounds against three fluorophores have been evaluated: Triamterene, Fluorescein and Rose Bengal sodium for blue, green and red fluorescence, respectively. The fluorescence intensities were measured using Excitation/Emission wavelengths at 405/460nm, 485/535nm and 540/590nm for blue, green and red labels, respectively. This assay includes the blue fluorescence data.
Tox21 Assay Protocol Summary: 5 uL of culture medium (DMEM containing 10% FBS) per well was dispensed into black wall/clear bottom 1536-well plates using a Multidrop Combi Dispenser (ThermoFisher Scientific, Waltham, MA). After 23 nL compound or DMSO vehicle was transferred into assay plate by a pintool work station (Kalypsys, San Diego, CA), fluorescence intensities in the assay plates were measured by an Envision (PerkinElmer, Shelton, CT) plate reader using three labels for measuring blue, green and red fluorescence at […] 460, 535 and 590nm respectively.
% is scaled to controls: 0 for no effect and ±100 for the full control effect.

Structure (SMILES)	outcome	fluorescence, % of fluorescent control
COc1ccccc1OCC(O)CN1CCN(CC(=O)Nc2c(C)cccc2C)CC1 (stereo not given)	inactive	
OCCCC1CCCCC1	inactive	
N[C@@H](C(=O)N[C@@H]1C(=O)N2C(C(=O)O)=C(Cl)CS[C@H]12)c1ccccc1	inactive	
CN1CC(=O)NC1=N	inactive	
COCCCOCCCOC	inactive	
O=C1CC2CC1C1CCCC21 (stereo not given)	inactive	
c1ccc([C@H]2CN3CCSC3=N2)cc1	inactive	
OC(CCN1CCCCC1)(c1ccccc1)C1CC2C=CC1C2 (stereo not given)	inactive	
CC(C)CNCC(C)C	inactive	
C=C(C)C(=O)OCCCCCCCC(C)C	inactive	
Oc1ccc(C2CNCCc3c2cc(O)c(O)c3Cl)cc1 (stereo not given)	inactive	
O=C(O)Cc1ccc(CCNS(=O)(=O)c2ccc(Cl)cc2)cc1	inactive	
CCOC(=O)c1cccc(N)c1	inactive	
CS(=O)(=O)O	inactive	
CCCCCCCCCCCC	inactive	
NC(CSCC(=O)O)C(=O)O (stereo not given)	inactive	
C=C(C)CS(=O)(=O)O	inactive	
CCCCCCOC(=O)CCCCC(=O)OCCCCCC	inactive	
CC1=CC(C)C(C=O)CC1 (stereo not given)	inactive	
FC(F)OC(Cl)C(F)(F)F (stereo not given)	inactive	

Structure (SMILES)	outcome	fluorescence, % of fluorescent control
Cn1c(N)c(N=O)c(=O)n(C)c1=O	inactive	
CCOC(C)(C)C	inactive	
O=c1cc(CO)occ1O	inactive	
O=c1[nH]c(=O)n([C@H]2C[C@H](O)[C@@H](CO)O2)cc1I	inactive	
CCCCOCCOCCOCCCC	inactive	
CC(C)CCCC(C)N (stereo not given)	inactive	
OCCOc1ccc(OCCO)cc1	inactive	
Cn1cc(S(C)=O)c(=O)c2ccc(F)cc21 (stereo not given)	inactive	
CO/N=C(/C(=O)N[C@@H]1C(=O)N2C(C(=O)OCOC(=O)C(C)(C)C)=C(C)CS[C@H]12)c1csc(N)n1	inactive	
CC(=O)OCC(CCn1cnc2cnc(N)nc21)COC(C)=O	inactive	
NC(=O)c1ccc([N+](=O)[O-])cc1	inactive	
CC(C)c1cc2c(cc1S(=O)(=O)O)[C@@]1(C)CCC[C@@](C)(C(=O)O)[C@@H]1CC2	inactive	
CCCCCCCCCCCCCC=O		-0.0434% [at 3.72 µM]
CN(C)CCCNCCCN(C)C	inactive	
Cc1ccc(C#N)cc1	inactive	
CCOC(=O)c1ccc(C)cc1	inactive	
ClC(Cl)(Br)Br	inactive	
O=C1CCCCCCCCCCCN1	inactive	
N[C@H](C(=O)O)c1ccc(O)cc1	inactive	
C=COCC1CCC(CO)CC1 (stereo not given)	inactive	
